Reference: PubChem BioAssay (NCATS)
Results filed as inconclusive are left out. Active and inactive are the calls of the source. Unless noted, the call rests on the fitted dose curve.

Tests used:
[1] = Cell Viability - BJ (AID 421); conditions: BJ fibroblast viability, qHTS;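 further: potency means the concentration at half of the fitted maximal effect; cells exposed to compound for 40 hours at 37 °C before readout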
How it was run: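 Quantitative HTS: ATP depletion in BJ cells after 40 hr compound exposure in complete culture medium, detected with CellTiter-Glo; AC50 from standard Hill fits.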

[2] = Cell Viability - Hek293 (AID 427;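 active means compounds whose dose-response curve shows a full or clear partial loss of cell viability, called from curve shape rather than a numeric limit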;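 further: potency means the concentration at half of the fitted maximal effect; cells exposed to compound for 40 hours at 37 °C before reading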); conditions: qHTS
How it was run: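 AC50 values derive from Hill-modelled concentration-response of ATP-based luminescence, normalized between DMSO-only and 100 uM tamoxifen controls. Cells were exposed in complete culture medium for 40 hr at 37 °C before detection.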

[3] = Cell Viability - HepG2 (AID 433); conditions: qHTS;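 further: potency means the concentration at half of the fitted maximal effect; potency for ATP loss meaning cytotoxicity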
How it was run: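 HepG2 hepatocellular carcinoma cells (1500/well) were treated with compounds for 40 h at 37 °C in complete medium; intracellular ATP was read by CellTiter-Glo luminescence. Data were normalized to DMSO and 100 uM tamoxifen, and AC50 came from Hill fits.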

[4] = Cell Viability - MRC5 (AID 434); conditions: MRC5 lung fibroblast viability, qHTS;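 further: potency means the concentration at half of the fitted maximal effect; potency reflects cytotoxicity seen as loss of intracellular ATP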
How it was run: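 MRC5 normal human lung fibroblasts, 1500 cells/well, exposed to compound for 40 hr at 37 C. Cellular ATP was read by CellTiter-Glo luminescence; data normalized to DMSO and 100 uM tamoxifen, with AC50 from Hill fits.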

[5] = Cell Viability - SK-N-SH (AID 435); conditions: SK-N-SH neuroblastoma cell viability qHTS;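 further: potency means the concentration at half of the fitted maximal effect; compound exposure lasted 40 h at 37 °C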
How it was run: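 SK-N-SH human neuroblastoma cells (1500/well) were exposed to compounds in complete medium for 40 h at 37 °C, and intracellular ATP was then measured by CellTiter-Glo luminescence. AC50 was taken from Hill fits, normalized to DMSO and 100 uM tamoxifen.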

[6] = target: Mitogen-activated protein kinase 10 (Mus musculus) (UniProt Q61831); assay: JNK3 AlphaScreen Assay (AID 530; active means well fitted curve in either direction with a large enough effect, not every such curve was filed as active;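 further: kinase came from lysate of stimulated human HepG2 cells; signal reports phosphorylation of biotinylated GST-cJun 1-79 at Ser73 with 10 µM ATP; on the % scale 0 is the no-effect control and ±100 the full control effect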); conditions: JNK3 lysate, c-Jun phosphorylation; series mostly up to 57.1 µM
How it was run: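 qHTS format: compounds tested as titrations against IL-1beta/TNF-alpha-activated HepG2 lysate JNK3 with biotin-GST-cJun substrate and 10 uM ATP at room temperature. Loss of anti-phospho-cJun AlphaScreen signal indicates inhibition.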

[7] = Cell Viability - N2a (AID 540; active means well fitted curve in the direction sought with a large enough effect; an effect the other way counts as inactive or inconclusive;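 further: plate controls were DMSO alone for no effect and tamoxifen control for full effect; nearly all actives have a fitted effect of over 45% in size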); conditions: N2a mouse neuroblastoma cell viability; activity change, negative = cytotoxicity: at 92.2 µM (top of the series)
How it was run: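 Mouse neuroblastoma N2a cells (1500/well) were preincubated 5 hr at 37 °C, then exposed to compounds for 40 hr at 37 °C in complete medium. Viability was read as intracellular ATP by CellTiter-Glo luminescence; AC50 from Hill fits.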

[8] = Cell Viability - NIH 3T3 (AID 541; active means well fitted curve in the direction sought with a large enough effect; an effect the other way counts as inactive or inconclusive;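 further: plate controls were DMSO alone for no effect and tamoxifen positive control for full effect; nearly all actives have a fitted effect of over 25% in size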); conditions: NIH 3T3 cell viability, qHTS; activity change, negative = cytotoxicity: at 92.2 µM (top of the series)
How it was run: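 NIH 3T3 mouse embryo fibroblasts (1000 cells/well) were plated in complete medium and treated with compound for 40 hr at 37 °C. Viability was read as intracellular ATP by CellTiter-Glo luminescence; AC50 values came from Hill-equation fits of concentration-response data.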

[9] = Cell Viability - HUV-EC-C (AID 542; active means well fitted curve in the direction sought with a large enough effect; an effect the other way counts as inactive or inconclusive; further: on the % scale 0 is the no-effect control and ±100 the full control effect; nearly all actives have a fitted effect of over 35% in size); conditions: HUV-EC-C endothelial cell viability, qHTS; series mostly up to 92.2 µM
How it was run: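 HUV-EC-C normal human vascular endothelial cells, 1000 cells/well, pre-incubated 5 hr at 37 °C, then exposed to compounds for 40 hr at 37 °C in complete medium. Viability measured as intracellular ATP by CellTiter-Glo luminescence; AC50 from Hill fits.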

O=CNc1ccccc1
inactive: Potency [1] > 92 µM | Potency [2] > 92 µM | Potency [3] > 92 µM | Potency [4] > 92 µM | Potency [5] > 92 µM | outcome [6] | activity change, negative = cytotoxicity [7] 5.69% | Potency [8] | Potency [9]

CCC(C)=O
inactive: Potency [1] > 92 µM | Potency [2] > 92 µM | Potency [3] > 92 µM | Potency [4] > 92 µM | outcome [6] | activity change, negative = cytotoxicity [7] -16.1% | Potency [9]

C(=C/c1ccccc1)/c1ccccc1
inactive: Potency [1] > 92 µM | Potency [2] > 92 µM | Potency [3] > 92 µM | Potency [4] > 92 µM | Potency [5] > 92 µM | outcome [6] | activity change, negative = cytotoxicity [7] -0.717% | Potency [8] | Potency [9]

O=C1CCCCC1
inactive: Potency [1] > 92 µM | Potency [2] > 92 µM | Potency [3] > 92 µM | Potency [4] > 92 µM | Potency [5] > 92 µM | outcome [6] | activity change, negative = cytotoxicity [7] -6.92% | Potency [8]

COC(=O)c1ccccc1
inactive: Potency [1] > 92 µM | Potency [2] > 92 µM | Potency [3] > 92 µM | Potency [4] > 92 µM | Potency [5] > 92 µM | outcome [6] | activity change, negative = cytotoxicity [7] -10.2% | Potency [8] | Potency [9]

Cc1cccc2ccccc12
inactive: Potency [1] > 92 µM | Potency [2] > 92 µM | Potency [3] > 92 µM | outcome [6] | activity change, negative = cytotoxicity [7] -4.08% | Potency [8] | Potency [9]

CCCCOCCOCCOCCCC
inactive: Potency [1] > 92 µM | Potency [2] > 92 µM | Potency [3] > 92 µM | Potency [5] > 92 µM | outcome [6] | activity change, negative = cytotoxicity [7] 3.3% | Potency [8] | Potency [9]

Cc1ccc(C(=O)O)cc1
inactive: Potency [1] > 92 µM | Potency [2] > 92 µM | Potency [3] > 92 µM | Potency [4] > 92 µM | Potency [5] > 92 µM | outcome [6] | activity change, negative = cytotoxicity [7] 3.7% | Potency [8] | Potency [9]

CC/C=C/C#N
inactive: Potency [1] > 92 µM | Potency [2] > 92 µM | Potency [3] > 92 µM | Potency [4] > 92 µM | Potency [5] > 92 µM | outcome [6] | activity change, negative = cytotoxicity [7] -7.86% | Potency [8] | Potency [9]
